Experimental data: PubChem BioAssay (Tox21)
Several values for one entry are separate records, joined by “and”; a condition that tells them apart may be missing. Equal entries are not always repeated. Inconclusive results are not listed. A call without a number means that no potency is given here. Where a structure was tested more than once in an assay, its records may differ in their call. Activity calls are given as the source filed them. Calls follow the shape of the full dose curve.
Potency is read from the fitted curve at half-maximal effect.

Experiment: qHTS assay for small molecule agonists of the antioxidant response element (ARE) signaling pathway - cell viability counter screen (AID 743203); also: nearly all actives have a fitted effect of over 55% in size
Settings: ARE-bla HepG2 viability, CellTiter-Glo luminescence, 16 h; series mostly up to 73.3 µM
Description: National Center for Advancing Translational Sciences [NCATS]
NIH Chemical Genomics Center [NCGC]
U.S. Environmental Protection Agency [EPA]
National Institutes of Environmental Health Sciences [NIEHS]
National Toxicology Program [NTP]
U.S. Food and Drug Administration [FDA]
Oxidative stress has been implicated in the pathogenesis of a variety of diseases ranging from cancer to neurodegeneration. The antioxidant response element (ARE) signaling pathway plays an important role in the amelioration of oxidative stress. The CellSensor ARE-bla HepG2 cell line (Invitrogen) can be used for analyzing the Nrf2/antioxidant response signaling pathway. Nrf2 (NF-E2-related factor 2) and Nrf1 are transcription factors that bind to AREs and activate these genes. The CellSensor ARE-bla Hep G2 cell line contains a beta-lactamase reporter gene under control of the Antioxidant Response Element (ARE) stably integrated into HepG2 cells. The activation of the report gene under culture conditions can be detected by fluorescence intensity. This cell line has been used to screen the Tox21 10K compound library to identify agonists that induce oxidative stress. The cytotoxicity of the Tox21 compound library against the ARE-bla cell line was tested in parallel by measuring the cell viability using CellTiter-Glo assay (Promega, Madison, WI) in the same wells.
Tox21 Assay Protocol Summary:
ARE-bla HepG2 cells were dispensed at 2,000 cells/5 ul/well in 1536-well white wall/solid bottom plates using a Multidrop Combi (ThermoFisher Scientific, Waltham, MA) dispenser. After the assay plates were incubated at 37C/5% CO2 for 5 hrs, 23 nL of compounds dissolved in DMSO, positive controls or DMSO only was transferred to the assay plate by a pintool work station (Kalypsys, San Diego, CA). The plates were incubated at 37C/5% CO2 for 16 hrs, followed by addition of 4 ul/well of CellTiter-Glo reagent into the assay plates using a Flying Reagent Dispenser (Aurora Discovery, San Diego, CA). After 30 min incubation at room temperature, the luminescence intensity in the assay plates was measured using a ViewLux (PerkinElmer, Shelton, CT) plate reader.
With `CN1CC[C@]23c4c5ccc(O)c4O[C@H]2[C@@H](O)C=C[C@H]3[C@H]1C5` the Potency was “inactive”. With `CN[C@@H](C)[C@H](O)c1ccccc1` the Potency was “inactive”. In the case of `O=C(NCNC(=O)NC1C(=O)NC(=O)N1CO)NC1C(=O)NC(=O)N1CO` (stereo not given), the Potency is reported as “inactive”. With `Cc1nc(N(C)C)nc(OC(=O)N(C)C)c1C` the Potency was “inactive”. With `COc1ccc2c(c1OC)C(=O)O[C@H]2[C@@H]1c2cc3c(cc2CCN1C)OCO3` the Potency was “inactive”. With `CC(C)c1ccc(OP(=O)(Oc2ccc(C(C)C)cc2)Oc2ccc(C(C)C)cc2)cc1` the Potency was “inactive”. With `CCCCC#N` the Potency was “inactive”. For `CCC1CCC(=O)O1` (stereo not given), the Potency was “inactive”. For `CC(Cl)C(=O)O` (stereo not given), the Potency was “inactive”. In the case of `CC(=O)NNc1ccccc1`, the Potency is reported as “inactive”. For `CCNC(=O)NC(=O)/C(C#N)=N/OC`, the Potency was “inactive”. For `CCCC[P+](CC)(CCCC)CCCC` (tested in a mixture with another compound), the Potency was “inactive”. With `C[N+](C)(C)CCOC(=O)C(O)(c1ccccc1)c1ccccc1` the Potency was “inactive”. In the case of `CC(C)OC(=O)Cc1ccccc1`, the Potency is reported as “inactive”. In the case of `COC1CC(=C(c2cccs2)c2cccs2)C[N+](C)(C)C1` (stereo not given), the Potency is reported as “inactive”. In the case of `CCCCCCCCCCCCCCCl`, the Potency is reported as “inactive”. With `Clc1ccc2ccccc2c1` the Potency was “inactive”. In the case of `O=C(O)c1ccc(=O)[nH]c1`, the Potency is reported as “inactive”. With `C[C@@H]1C[C@@H]([C@H](O)CC2CC(=O)NC(=O)C2)C(=O)[C@@H](C)C1` the Potency was “inactive”. For `Cc1nnc(-c2ccccc2)c(=O)n1N`, the Potency was “inactive”. In the case of `CCOP(=S)(OCC)SCSc1cc(Cl)ccc1Cl`, the Potency is reported as “inactive”. In the case of `CC(C)(C)NCC(O)c1cc(Cl)c(N)c(C(F)(F)F)c1` (stereo not given), the Potency is reported as “inactive”. With `COc1ccc(C(=O)c2c(C)n(CCN3CCOCC3)c3ccccc23)cc1` the Potency was “inactive”. With `CCC(C)(C)O` the Potency was “inactive”. With `N#CC(C#N)=Cc1ccc(O)c(O)c1` the Potency was “inactive”. In the case of `CCSCc1ccccc1OC(=O)NC`, the Potency is reported as “inactive”. With `CCOC(=O)c1cncn1C(C)c1ccccc1` (stereo not given) the Potency was “inactive”. With `CON(C)C(=O)Nc1ccc(Cl)cc1` the Potency was “inactive”. In the case of `CC(C)(C)NCC(O)c1ccccc1Cl` (stereo not given), the Potency is reported as “inactive”. In the case of `CC(C)CCON=O`, the Potency is reported as “inactive”. With `CN(C)c1ccc(N=O)cc1` the Potency was “inactive and 54.5 µM (active)”. With `CCCC1CCCCN1` (stereo not given) the Potency was “inactive”. In the case of `CCCC(C)(COC(N)=O)COC(=O)NC(C)C` (stereo not given), the Potency is reported as “inactive”. With `CCC1(CCC(C)C)C(=O)NC(=O)NC1=O` the Potency was “inactive”. With `CCCSP(=S)(OCC)Oc1ccc(SC)cc1` (stereo not given) the Potency was “inactive”. For `C1CS1`, the Potency was “inactive”. For `CCOC(=O)NC(O)C(Cl)(Cl)Cl` (stereo not given), the Potency was “inactive”. With `CCOC(=O)c1cn2nc(OP(=S)(OCC)OCC)cc2nc1C` the Potency was “inactive”. For `C=CCSSCC=C`, the Potency was “inactive”. In the case of `O=P(OCC(Br)CBr)(OCC(Br)CBr)OCC(Br)CBr` (stereo not given), the Potency is reported as 36.6 µM (active).
